Compound activity: PubChem BioAssay, National Center for Advancing Translational Sciences (NCATS)
DRD3 agonist: activates the human D3 dopamine receptor. P35462. D3R DiscoveRx beta-arrestin cells, luminescence, 90 min. max activation, %. actives 0.58% (n = 410,000). AID 652048; in the data active means max activation above about 30%; further: 0% is about no effect
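Cells at 1500/well, incubated overnight, then treated with pinned compounds (dopamine as control) for 90 min at 37 degrees C. DiscoveRx reagent added for 30 - 60 minutes at room temperature; luminescence read.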
D3 antag: blocks the human D3 dopamine receptor; P35462; D3R cells, DiscoveRx beta-arrestin luminescence, antagonist mode; hits give low values; max response, negative = inhibition, %; actives 2.5% (n = 360,000); AID 652054; in the data active means max response below about -50%; further: on the % scale 0 is the no-effect control and ±100 the full control effect
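Cells expressing the human receptor were seeded at 1500 cells/well, incubated overnight at 37 degrees C in 5% CO2, then exposed to library compounds with dopamine controls for 90 minutes at 37 degrees C before luminescent detection.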
ERG Ets-DNA blk: ERG Ets/DNA interaction inhibition | P11308 | fluorescence polarization, His-ERG Ets domain / labelled DNA | Potency, µM (highest dose often 76.9 µM), for the others: at the top dose FP activity, negative = inhibition, most hits filed as inhibitors | actives 0.028% (n = 370,000); active means well fitted inhibition curve with a large enough effect in the polarisation, with a control signal flat; the % refers to the polarisation;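 further: polarization taken with two DNA probes labelled with fluorescein and Texas red; potency means the concentration at half of the fitted maximal effect; % of control where 0% means no effect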
Target sequence (P11308 whole entry, looked up, the tested form may be a part): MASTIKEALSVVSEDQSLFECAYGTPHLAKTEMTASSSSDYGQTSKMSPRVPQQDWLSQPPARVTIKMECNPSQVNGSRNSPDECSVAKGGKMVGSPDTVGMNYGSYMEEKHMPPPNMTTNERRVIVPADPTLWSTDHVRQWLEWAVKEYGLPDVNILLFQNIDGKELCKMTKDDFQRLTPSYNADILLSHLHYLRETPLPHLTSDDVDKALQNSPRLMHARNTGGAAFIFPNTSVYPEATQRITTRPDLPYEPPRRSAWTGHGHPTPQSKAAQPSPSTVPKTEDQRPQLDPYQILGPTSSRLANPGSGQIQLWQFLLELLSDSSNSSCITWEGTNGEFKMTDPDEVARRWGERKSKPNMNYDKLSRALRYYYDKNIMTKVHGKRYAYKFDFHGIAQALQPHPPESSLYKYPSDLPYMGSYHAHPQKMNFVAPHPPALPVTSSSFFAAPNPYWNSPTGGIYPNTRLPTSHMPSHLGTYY
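His-tagged ERG Ets domain (1 uM in the protein solution; 300mM KCl, 50mM Tris-HCl, 1mM EDTA, 1mM DTT, pH 7.5) received compound, then a probe mix of 5 nM fluorescein-DNA and 100nM Texas-615-DNA. Fluorescence polarization was read for both dyes.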
D1 antag: blocks dopamine activation of the human D1 receptor; P21728; HEK293 TREx D1 cells, calcium flux, dopamine EC80; hits give low values; activity change, negative = inhibition, % at 10 µM; actives 3.2% (n = 360,000); in the data active means activity change below about -30%; further: on the % scale 0 is the no-effect control and ±100 the full control effect
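Compound effects on dopamine-evoked calcium signalling were measured in tetracycline-induced HEK293 Trex D1 cells. Dopamine at EC80 followed a 180 s compound pre-read, and fluorescence was tracked kinetically for 180 s more.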
D1 PAM: potentiators of human D1 dopamine receptor | P21728 | HEK293 TREx D1 cells, calcium flux, dopamine EC20 potentiation | potentiation, % at 10 µM | actives 0.036% (n = 360,000) | AID 504651; in the data active means potentiation above about 30%; further: 0% is about no effect
D1 agonist: agonists of human D1 dopamine receptor. activation, % at 2 µM. actives 1% (n = 360,000). P21728. HEK293 T-REx D1 cells, calcium flux, agonist mode. AID 504660; in the data active means activation above about 30%; further: 0% is about no effect
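Inducible HEK293 T-REx D1 cells, force-coupled to calcium signalling, were plated at 4000 cells/well with tetracycline and held overnight at 30 C. After no-wash calcium dye loading, compound-evoked calcium rise over 180 s flagged agonists.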
* marks the source's active call; other numbers are inactive results. Sampled rows, rich in hits. Any-hit rate of the full collection: about 6.1%.

Screening O=C(Nc1ccccc1)c1cccc(S(=O)(=O)Nc2cccc(F)c2)c1 returned DRD3 agonist 9, ERG Ets-DNA blk 3%, D1 antag -40*, D1 PAM -1 and D1 agonist 16.
CC12CCC(=O)N1C(C(=O)OCc1c(Cl)cccc1Cl)CS2 (stereo not given) was read as DRD3 agonist 4, D3 antag 10, ERG Ets-DNA blk 2%, D1 antag -16, D1 PAM -7 and D1 agonist 3.
CS(=O)(=O)N(CC(=O)O)c1ccc2c(c1)OCO2 was read as DRD3 agonist 4, D3 antag -9, ERG Ets-DNA blk -2%, D1 antag -3, D1 PAM -1 and D1 agonist 1.
Screening O=c1c(/C=N/Nc2ccccc2)c(Sc2nnnn2-c2ccccc2)nc2ccccn12 returned DRD3 agonist -21, D3 antag -10, ERG Ets-DNA blk -15%, D1 antag 21, D1 PAM 9 and D1 agonist 24.
Screening CNC(=S)NNC(=O)COc1ccccc1C returned DRD3 agonist -21, D3 antag -20, D1 antag 12, D1 PAM 0 and D1 agonist 2.
`CCCCCCCCCOC(=O)C(CC(=O)O)N1CCOCC1` (stereo not given) gave DRD3 agonist 8, D3 antag -52*, ERG Ets-DNA blk 2%, D1 antag -2, D1 PAM 0 and D1 agonist 3.
Screening CC(=O)c1ccc(N2CCN(C(=O)c3cc4c(s3)CCCC4)CC2)cc1 returned DRD3 agonist -5, D3 antag -2, ERG Ets-DNA blk -4%, D1 antag -35*, D1 PAM -6 and D1 agonist 3.
Screening O=C(NCCN1CCN(c2ccccc2F)CC1)c1cccn2c(=O)c3ccccc3nc12 returned DRD3 agonist -17, D3 antag -50*, ERG Ets-DNA blk 2%, D1 antag 16, D1 PAM -7 and D1 agonist 2.
Screening Cc1ccc(Sc2ccc(N3CCC(C(=O)Nc4cc(C)cc(C)c4)CC3)nn2)cc1 returned DRD3 agonist 0, ERG Ets-DNA blk -2%, D1 antag -48*, D1 PAM 6 and D1 agonist -1.
For CCOc1ccc(-c2ccc(NS(=O)(=O)c3cc(C)ccc3OC)cc2)nn1 the results were DRD3 agonist 3, ERG Ets-DNA blk 8%, D1 antag -1, D1 PAM -2 and D1 agonist 2.
For CN1CCN(S(=O)(=O)c2ccc(N(C)Cc3ccc(OC(F)F)cc3)c([N+](=O)[O-])c2)CC1 the results were DRD3 agonist -14, D3 antag -6, ERG Ets-DNA blk 4%, D1 antag -39*, D1 PAM -6 and D1 agonist 11.
For Cc1c2ccccc2nc2c(F)c(NC(C)C)c(F)c(F)c12 the results were DRD3 agonist 9, D3 antag 17, ERG Ets-DNA blk 8%, D1 antag 3, D1 PAM -1 and D1 agonist 64*.
Screening CC(=O)c1ccc(NC(=O)N2CCN(c3ccc(C)cc3)C(C)C2)cc1 (stereo not given) returned DRD3 agonist 2, D3 antag 18, ERG Ets-DNA blk -6%, D1 antag -2, D1 PAM -2 and D1 agonist 3.
`CC(C)OC(=O)NCCOC(=O)Nc1ccc(Cl)c(Cl)c1` gave DRD3 agonist 16, D3 antag 20, ERG Ets-DNA blk -7%, D1 antag -40*, D1 PAM -3 and D1 agonist 9.
Screening CC(C)c1nnc(NC(=O)C2CCCCC2)s1 returned DRD3 agonist -1, D3 antag 17, ERG Ets-DNA blk 2%, D1 antag -19, D1 PAM -3 and D1 agonist 1.
`O=C(Nc1c(Cl)cccc1Cl)Oc1cccc2cccnc12` gave DRD3 agonist 2 and D3 antag -52*.
Screening Cc1ccc(-c2c(C(=O)N/N=C/c3cccs3)nnn2-c2nonc2N)cc1 returned DRD3 agonist 1, D3 antag 0, ERG Ets-DNA blk 8%, D1 antag 42, D1 PAM 20 and D1 agonist 76*.
`COC(=O)[C@]1(Cc2ccccc2)N[C@H](CN(C)C(=O)NC(C)C)[C@@H]2C(=O)N(Cc3ccccc3)C(=O)[C@@H]21` gave DRD3 agonist -1, D3 antag -21 and ERG Ets-DNA blk 4%.
`Cc1cccc(Nc2nnc(SC/C(O)=C(\C#N)c3nc4ccccc4[nH]3)s2)c1C` gave DRD3 agonist 33*, D3 antag 53, ERG Ets-DNA blk 13%, D1 antag -6, D1 PAM 0 and D1 agonist 2.
`COc1cc(/C=N/NC(=O)C23CC4CC(CC(C4)C2)C3)cc(Br)c1O` gave DRD3 agonist -29, D3 antag inconclusive, ERG Ets-DNA blk -4%, D1 antag 22, D1 PAM -4 and D1 agonist 1.
`O=C(NC1CCCCC1)Sc1ccc(Cl)cc1` gave DRD3 agonist 0, D3 antag -91*, ERG Ets-DNA blk 5%, D1 antag -28, D1 PAM -7 and D1 agonist 1.
`CCOC(=O)N1CCc2c(sc3ncn(Cc4ccc(F)cc4)c(=O)c23)C1` gave DRD3 agonist -5, D3 antag -9, ERG Ets-DNA blk 37%, D1 antag 16, D1 PAM -3 and D1 agonist 2.
For NC(=O)c1ccc(CN2CCc3ccccc3C2)cc1 the results were DRD3 agonist -22, D3 antag -82*, ERG Ets-DNA blk 17%, D1 antag -8, D1 PAM -11 and D1 agonist 4.
For Cc1nn(-c2ccccc2)c(C)c1/C=N/n1c(-c2ccccc2Br)n[nH]c1=S the results were DRD3 agonist -1, D3 antag -19, ERG Ets-DNA blk 30%, D1 antag -2, D1 PAM -12 and D1 agonist 4.
For Cc1cccc(NC(=O)COC(=O)Cc2c[nH]c3ccccc23)c1C the results were DRD3 agonist -3, D3 antag -14, ERG Ets-DNA blk -1%, D1 antag -32*, D1 PAM 0 and D1 agonist 2.
Screening COc1cccc(-c2noc(COc3cccc(C)c3C)n2)c1 returned DRD3 agonist 5, ERG Ets-DNA blk 0%, D1 antag 4, D1 PAM -1 and D1 agonist 25.
Screening Cc1nn(C)c(C)c1S(=O)(=O)N(CC(=O)Nc1nccs1)c1ccc(C(C)C)cc1 returned DRD3 agonist 2, D3 antag 7, ERG Ets-DNA blk -2%, D1 antag 1, D1 PAM -2 and D1 agonist 1.
